# PubChem BioAssay (Tox21)
# A number with no mark means an inactive call. Records with an inconclusive call do not appear. Entries that show only a call come without a potency. The source made the active and inactive calls. Unless noted, the call rests on the fitted dose curve.
# Key:
# [1] = Nuclear factor erythroid 2-related factor 2/antioxidant responsive element (Nrf2/ARE) small molecule agonists: qHTS cell viability counter screen in human keratinocytes (AID 1919968; active means well fitted curve in the direction sought with a large enough effect in the repeat runs; an effect the other way counts as inactive or inconclusive; further: nearly all actives have a fitted effect of over 55% in size)
# In short: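 Cytotoxicity was multiplexed with the Nrf2/ARE luciferase assay in the same wells. Stably transfected HaCaT keratinocytes were treated with test compounds for 23 h at 37 C. Cell viability was then measured by CellTiter-Fluor fluorescence.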
# [2] = Nuclear factor erythroid 2-related factor 2/antioxidant responsive element (Nrf2/ARE) small molecule agonists: luciferase reporter gene qHTS assay in human keratinocytes (AID 1919969); further: nearly all actives have a fitted effect of over 35% in size; further: potency means the concentration at half of the fitted maximal effect
# [3] = target: Gonadotropin-releasing hormone receptor (Homo sapiens) (UniProt P30968); experiment: Human gonadotropin-releasing hormone receptor (GnRHR) small molecule agonists, calcium flux assay in GnRHR-HEK293 cells (AID 1920063); further: nearly all actives have a fitted effect of over 35% in size
# Chain of Gonadotropin-releasing hormone receptor (Homo sapiens) (P30968 whole entry, looked up): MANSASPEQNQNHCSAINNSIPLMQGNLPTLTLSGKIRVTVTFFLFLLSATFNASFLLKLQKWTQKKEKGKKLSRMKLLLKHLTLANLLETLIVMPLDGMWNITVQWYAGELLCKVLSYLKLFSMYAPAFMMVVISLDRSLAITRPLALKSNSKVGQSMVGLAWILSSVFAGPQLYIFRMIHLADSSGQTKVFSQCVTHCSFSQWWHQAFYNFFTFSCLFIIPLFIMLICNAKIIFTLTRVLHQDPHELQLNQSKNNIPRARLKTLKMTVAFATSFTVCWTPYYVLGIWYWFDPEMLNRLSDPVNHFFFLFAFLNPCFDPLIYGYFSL
# In short: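 Agonist activity was measured as intracellular calcium flux in HEK293 cells engineered to stably express human GnRHR. After dye loading for 1 hour at 37 C, compounds in DMSO were added and fluorescence was followed for 3 minutes.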
# [4] = target: KiSS-1 receptor (Homo sapiens) (UniProt Q969F8); experiment: Human kisspeptin (KISS1R) small molecule agonists, calcium flux assay in KISS1R-HEK293 cells (AID 1920064; active means well fitted curve in the direction sought with a large enough effect in the repeat runs; an effect the other way counts as inactive or inconclusive)
# Chain of KiSS-1 receptor (Homo sapiens) (Q969F8 whole entry, looked up): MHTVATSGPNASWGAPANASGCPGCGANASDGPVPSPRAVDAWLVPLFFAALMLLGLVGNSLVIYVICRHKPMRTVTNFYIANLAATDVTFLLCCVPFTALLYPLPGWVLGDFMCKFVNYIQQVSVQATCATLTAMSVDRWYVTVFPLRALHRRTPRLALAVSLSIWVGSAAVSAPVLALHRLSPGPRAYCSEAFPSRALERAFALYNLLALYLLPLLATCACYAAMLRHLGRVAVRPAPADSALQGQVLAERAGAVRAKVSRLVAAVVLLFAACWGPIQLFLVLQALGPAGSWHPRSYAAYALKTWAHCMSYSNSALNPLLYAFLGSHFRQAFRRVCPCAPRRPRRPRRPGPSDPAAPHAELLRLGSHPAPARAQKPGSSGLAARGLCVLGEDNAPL
# In short: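 Agonist activity is monitored as intracellular calcium rise in engineered HEK293 cells carrying human KISS1R. Cells are dye-loaded for 1 h at 37 C before compound addition, and fluorescence is recorded for 3 min.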
# [5] = G protein-coupled receptor (GPCR) small molecule agonists, calcium flux assay: HEK293 wild type cell line counter screen (AID 1920065)
# In short: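 Seed cells, incubate 18 h (37 C, 5% CO2); add calcium dye, 1 h at 37 C; pin-transfer compounds, ATP control or DMSO; read fluorescence 480/540 nm each second for 3 min.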
# [6] = p53 small molecule agonists, cell-based qHTS assay with human liver microsomes: qHTS cell viability counter screen (AID 1963579); further: nearly all actives have a fitted effect of over 45% in size; further: potency means the concentration at half of the fitted maximal effect
# In short: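 p53RE-bla cells, 4,000/well, dosed 5 hours after plating, with human liver microsomes (0.5 mg/mL final) plus NADPH (0.5 mg/mL final), 16 hours at 37 C. Viability read as CellTiter-Glo luminescence after 30 min at room temperature.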
# [7] = p53 small molecule agonists, cell-based qHTS assay with rat liver microsomes: qHTS cell viability counter screen (AID 1963580); further: nearly all actives have a fitted effect of over 45% in size
# In short: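 Counter screen for cytotoxicity under metabolic activation: rat liver microsomes and NADPH, 0.5 mg/mL final each, added with compounds to p53RE-bla HCT-116 cells; 16 h at 37 C, then ATP luminescence read.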
# [8] = p53 small molecule agonists, cell-based qHTS assay: qHTS cell viability counter screen (AID 1963581); further: nearly all actives have a fitted effect of over 45% in size
# In short: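 Viability was counter-screened in parallel with the p53 agonist reporter by measuring intracellular ATP luminescence in the same HCT-116 p53RE-bla wells after 16 h compound treatment at 37 C.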
# [9] = target: 5-hydroxytryptamine receptor 2A (Homo sapiens) (UniProt P28223); experiment: 5-hydroxytryptamine receptor 2A (HTR2A) small molecule antagonists, cell-based qHTS assay (AID 1963586); further: nearly all actives have a fitted effect of over 45% in size; further: potency means the concentration at half of the fitted maximal effect
# Chain of 5-hydroxytryptamine receptor 2A (Homo sapiens) (P28223 whole entry, looked up): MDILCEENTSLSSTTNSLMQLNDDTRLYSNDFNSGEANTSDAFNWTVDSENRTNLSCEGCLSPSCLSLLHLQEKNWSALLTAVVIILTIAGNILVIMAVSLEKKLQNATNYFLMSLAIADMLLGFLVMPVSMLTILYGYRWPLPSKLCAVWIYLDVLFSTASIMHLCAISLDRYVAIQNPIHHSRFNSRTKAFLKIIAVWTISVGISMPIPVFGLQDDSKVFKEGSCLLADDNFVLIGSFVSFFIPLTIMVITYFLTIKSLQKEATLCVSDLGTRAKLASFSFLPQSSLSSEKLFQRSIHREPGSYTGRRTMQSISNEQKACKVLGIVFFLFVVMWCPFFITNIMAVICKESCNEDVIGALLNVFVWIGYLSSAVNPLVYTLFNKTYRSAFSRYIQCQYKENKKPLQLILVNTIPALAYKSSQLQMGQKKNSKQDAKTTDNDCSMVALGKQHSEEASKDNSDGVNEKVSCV
# In short: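 CHO cells stably expressing human HTR2A were plated for 18 h at 37 C, then loaded with calcium dye for 1 h. Compounds were preincubated 5 min at room temperature before DOI (4 nM solution) was added. Kinetic fluorescence was read for 3 min.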
# [10] = target: 5-hydroxytryptamine receptor 2A (Homo sapiens) (UniProt P28223); experiment: 5-hydroxytryptamine receptor 2A (HTR2A) small molecule agonists, cell-based qHTS assay (AID 1963587); further: nearly all actives have a fitted effect of over 30% in size
# In short: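 HTR2A-CHO cells, plated 18 h at 37 C/5% CO2, dye-loaded 1 h at 37 C; compounds in DMSO added by pin tool (agonist mode). Intracellular calcium flux read as kinetic fluorescence on FDSS over 2 min at 1 s intervals.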
# [11] = target: Muscarinic acetylcholine receptor M1 (Homo sapiens) (UniProt P11229); experiment: Cholinergic receptor muscarinic 1 (CHRM1) small molecule antagonists, cell-based qHTS assay (AID 1963588); further: nearly all actives have a fitted effect of over 40% in size
# Chain of Muscarinic acetylcholine receptor M1 (Homo sapiens) (P11229 whole entry, looked up): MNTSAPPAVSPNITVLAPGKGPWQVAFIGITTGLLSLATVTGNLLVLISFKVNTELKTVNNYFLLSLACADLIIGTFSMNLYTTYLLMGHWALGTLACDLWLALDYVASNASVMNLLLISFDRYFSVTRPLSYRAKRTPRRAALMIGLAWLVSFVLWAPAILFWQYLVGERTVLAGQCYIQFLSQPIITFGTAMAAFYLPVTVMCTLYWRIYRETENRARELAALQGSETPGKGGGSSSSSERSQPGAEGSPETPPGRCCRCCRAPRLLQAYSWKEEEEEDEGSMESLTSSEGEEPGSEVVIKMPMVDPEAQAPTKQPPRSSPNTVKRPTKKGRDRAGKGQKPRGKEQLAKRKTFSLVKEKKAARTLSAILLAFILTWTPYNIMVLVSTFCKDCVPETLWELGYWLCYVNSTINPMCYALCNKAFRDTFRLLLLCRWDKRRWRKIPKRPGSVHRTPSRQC
# In short: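 Compounds were tested at 15 concentrations in three independent runs. Dye-loaded CHRM1-CHO cells were exposed 5 min at room temperature before stimulation by acetylcholine added at 50nM. Intracellular calcium was read kinetically on FDSS for 3 min.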
# [12] = target: Muscarinic acetylcholine receptor M1 (Homo sapiens) (UniProt P11229); experiment: Cholinergic receptor muscarinic 1 (CHRM1) small molecule agonists, cell-based qHTS assay (AID 1963589); further: nearly all actives have a fitted effect of over 35% in size
# In short: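 Cells were plated and incubated 18 h at 37 C/5% CO2, loaded with calcium dye for 1 h at 37 C, then treated with compounds in DMSO. Fluorescence was recorded kinetically at 1 sec intervals.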
# [13] = cAMP Responsive Elements (CRE) small molecule agonists, cell-based qHTS assay (AID 1963590)
# In short: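 Cells carrying a CRE-driven beta-lactamase reporter (HEK 293T) are seeded, incubated overnight (18 h), and treated with test compounds for 3 h at 37 C; reporter activity is then detected with a FRET substrate after 2 h at room temperature.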
# [14] = cAMP Responsive Elements (CRE) small molecule antagonists, cell-based qHTS assay (AID 1963591; active means well fitted inhibition curve with a large enough effect in the signal ratio in the repeat runs, not every such curve was filed as active; the % refers to the signal ratio)
# In short: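 Cells (CRE-bla HEK 293T, DMEM with 10% dialyzed FBS and 25 mM HEPES) are seeded and incubated 18 h. Compounds are added with NKH477 agonist at 0.25 uM final for 3 h, then FRET substrate for 2 h.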
# [15] = target: Beta-2 adrenergic receptor (Homo sapiens) (UniProt P07550); experiment: Adrenergic beta2 receptor (ADRB2) small molecule antagonists, cell-based qHTS assay (AID 1963592); further: series mostly up to about 92 µM; nearly all actives have a fitted effect of over 50% in size
# Chain of Beta-2 adrenergic receptor (Homo sapiens) (P07550 whole entry, looked up): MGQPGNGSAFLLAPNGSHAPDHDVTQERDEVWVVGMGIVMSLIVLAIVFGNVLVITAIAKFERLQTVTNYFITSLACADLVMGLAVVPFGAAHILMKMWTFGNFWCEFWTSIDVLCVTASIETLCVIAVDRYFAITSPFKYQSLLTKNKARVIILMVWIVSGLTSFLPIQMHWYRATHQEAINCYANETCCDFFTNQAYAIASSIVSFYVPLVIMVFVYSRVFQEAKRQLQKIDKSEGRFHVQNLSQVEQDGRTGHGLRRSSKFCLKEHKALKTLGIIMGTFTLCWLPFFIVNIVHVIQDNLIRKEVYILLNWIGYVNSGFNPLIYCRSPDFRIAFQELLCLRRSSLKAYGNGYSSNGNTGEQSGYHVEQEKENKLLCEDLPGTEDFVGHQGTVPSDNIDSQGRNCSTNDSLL
# In short: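 Assay format: CHO-ADRB2 cells, 18-20hr seeding at 37C/5% CO2, then compound plus 1nM isoproterenol agonist mix for 0.5hr RT. Homogeneous time-resolved fluorescence cAMP detection after 1hr, expressed as 665/615 nm ratio.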
# [16] = target: D(2) dopamine receptor (Homo sapiens) (UniProt P14416); experiment: Dopamine D2 receptor (DRD2) small molecule agonists, cell-based qHTS assay (AID 1963594); further: nearly all actives have a fitted effect of over 35% in size
# Chain of D(2) dopamine receptor (Homo sapiens) (P14416 whole entry, looked up): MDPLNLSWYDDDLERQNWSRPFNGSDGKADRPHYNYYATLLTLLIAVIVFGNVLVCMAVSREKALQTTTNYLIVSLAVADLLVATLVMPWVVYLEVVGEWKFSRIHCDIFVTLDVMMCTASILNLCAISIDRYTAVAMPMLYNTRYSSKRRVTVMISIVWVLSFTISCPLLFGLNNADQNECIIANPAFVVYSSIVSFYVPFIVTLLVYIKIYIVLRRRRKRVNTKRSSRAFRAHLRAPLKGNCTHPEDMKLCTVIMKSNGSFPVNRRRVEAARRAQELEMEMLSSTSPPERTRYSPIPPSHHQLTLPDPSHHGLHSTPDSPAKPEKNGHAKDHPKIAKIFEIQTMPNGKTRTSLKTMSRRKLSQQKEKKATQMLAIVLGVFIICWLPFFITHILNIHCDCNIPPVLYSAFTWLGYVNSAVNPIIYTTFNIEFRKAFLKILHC
# In short: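 HEK293 cells stably expressing DRD2 were cultured 24 h at 37 C, then given Ro20-1724 (0.1 mM final) and compounds for 10 min at room temperature. NKH477 (200nM) was then added for 30 min. cAMP was read by HTRF.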
# [17] = target: D(2) dopamine receptor (Homo sapiens) (UniProt P14416); experiment: Dopamine D2 receptor (DRD2) small molecule antagonists, cell-based qHTS assay (AID 1963595; active means well fitted inhibition curve with a large enough effect in the signal ratio in the repeat runs, with a control signal flat; the % refers to the signal ratio)
# In short: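 Antagonist mode in DRD2-HEK293 cells: after compound addition with 0.1 mM Ro20-1724, cells received quinpirole (12 nM) and NKH477 (200 nM) for 30 min at room temperature; HTRF cAMP read after 1 h detection.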
# [18] = target: Beta-2 adrenergic receptor (Homo sapiens) (UniProt P07550); experiment: Adrenergic beta2 receptor (ADRB2) small molecule agonists, cell-based qHTS assay (AID 1963593);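 further: CHO cells stably overexpressing human ADRB2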
# In short: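 CHO cells stably over-expressing ADRB2 were plated overnight at 37C, then dosed with compounds plus a stimulation mix containing 100uM IBMX and 25uM Ro-20-1724 for 0.5hr at room temperature. cAMP was measured by HTRF competition, 1hr.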
compound,measurement,setting,value
COC=O,"activity change, negative = cytotoxicity",[1],-1.85% [at 8.39 µM]
same,"activity, positive = activation",[2],-9.06% [at 8.39 µM]
same,activity change,[3],"-1.66% [at 5.22 µM, hits give high values]"
same,activation,[4],-0.791% [at 6.97 µM]
same,activation,[5],2.54% [at 5.23 µM]
same,"activity change, negative = cytotoxicity",[6],-1.32% [at 5.99 µM]
same,"activity change, negative = cytotoxicity",[7],1.32% [at 5.99 µM]
same,"activity change, negative = cytotoxicity",[8],-1.7% [at 5.99 µM]
same,Potency,[9],3.09 µM (active)
same,activation,[10],-0.022% [at 7.02 µM]
same,"activity, negative = inhibition",[11],1.52% [at 5.58 µM]
same,activation,[12],-0.541% [at 6.97 µM]
same,activation,[13],-0.656% [at 8.39 µM]
same,"activity change, negative = inhibition",[14],12.8% [at 8.39 µM]
same,"activity change, negative = inhibition",[15],14.4% [at 8.39 µM]
same,activation,[16],-14.1% [at 8.39 µM]
same,"activity change, negative = inhibition",[17],-12.2% [at 8.38 µM]
CC(=O)OCC(=O)[C@@]1(O)[C@H](C)C[C@H]2[C@@H]3CCC4=CC(=O)C=C[C@]4(C)[C@@]3(F)[C@@H](O)C[C@@]21C,Potency,[1],inactive
same,Potency,[2],inactive
same,Potency,[3],inactive
same,Potency,[4],inactive
same,Potency,[5],inactive
same,Potency,[6],inactive
same,Potency,[7],inactive
same,Potency,[8],inactive
same,Potency,[9],inactive
same,Potency,[10],inactive
same,Potency,[11],inactive
same,Potency,[12],inactive
same,Potency,[13],inactive
same,Potency,[14],inactive
same,Potency,[15],inactive
same,Potency,[16],inactive
same,Potency,[17],inactive
O=C(Cl)c1ccc([N+](=O)[O-])cc1,Potency,[1],inactive
same,Potency,[2],inactive
same,Potency,[3],inactive
same,Potency,[4],inactive
same,Potency,[5],inactive
same,Potency,[6],inactive
same,Potency,[7],inactive
same,Potency,[8],inactive
same,Potency,[9],inactive
same,Potency,[10],inactive
same,Potency,[11],inactive
same,Potency,[12],inactive
same,Potency,[13],inactive
same,Potency,[14],inactive
same,Potency,[15],inactive
same,Potency,[16],inactive
same,Potency,[17],inactive
CCSCC,Potency,[1],inactive
same,Potency,[2],72.5 µM (active)
same,Potency,[3],inactive
same,Potency,[4],inactive
same,Potency,[5],inactive
same,Potency,[6],19.3 µM (active)
same,Potency,[7],inactive
same,Potency,[8],inactive
same,Potency,[9],inactive
same,Potency,[10],inactive
same,Potency,[11],inactive
same,Potency,[12],inactive
same,Potency,[13],inactive
same,Potency,[14],inactive
same,Potency,[15],inactive
same,Potency,[16],inactive
same,Potency,[17],inactive
CCC(C)COC(C)=O (centres undefined),Potency,[1],inactive
same,Potency,[2],inactive
same,Potency,[3],inactive
same,Potency,[4],inactive
same,Potency,[5],inactive
same,Potency,[6],inactive
same,Potency,[7],inactive
same,Potency,[8],inactive
same,Potency,[9],inactive
same,Potency,[10],inactive
same,Potency,[11],inactive
same,Potency,[12],inactive
same,Potency,[13],inactive
same,Potency,[14],inactive
same,Potency,[15],inactive
same,Potency,[16],inactive
same,Potency,[17],inactive
CC(C)CCCCCOC(=O)CCCCC(=O)OCCCCCC(C)C,Potency,[1],inactive
same,Potency,[2],48.6 µM (active)
same,Potency,[3],inactive
same,Potency,[4],inactive
same,Potency,[5],inactive
same,Potency,[6],inactive
same,Potency,[7],inactive
same,Potency,[8],inactive
same,Potency,[9],inactive
same,Potency,[10],inactive
same,Potency,[11],inactive
same,Potency,[12],inactive
same,Potency,[13],inactive
same,Potency,[14],inactive
same,Potency,[15],inactive
same,Potency,[16],inactive
same,Potency,[17],inactive
COCCCOCCCOC,Potency,[1],inactive
same,Potency,[2],inactive
same,Potency,[3],inactive
same,Potency,[4],inactive
same,Potency,[5],inactive
same,Potency,[6],inactive
same,Potency,[7],inactive
same,Potency,[8],inactive
same,Potency,[9],inactive
same,Potency,[10],inactive
same,Potency,[11],inactive
same,Potency,[12],inactive
same,Potency,[13],inactive
same,Potency,[14],inactive
same,Potency,[15],inactive
same,Potency,[18],inactive
same,Potency,[17],inactive
